# Bioassay records: PubChem, NMMLSC
# GSH fluor = compound fluoresces at 488/530 nm on GSH beads | AID 1776 | hit rate 0.25% among 190,000 | fluorescence (KMESF) at 10 µM | GSH beads flow cytometry, compound fluorescence 488/530 nm; stronger effect = higher value; in the data active means fluorescence above about 89;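 further: glutathione beads carrying GST-tagged Bcl family fusion proteins plus one bare bead set; values are compound well signal with DMSO vehicle wells as background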
# RGS7-Gao = human RGS7-Galphao interaction regulation. P09471. Multiplexed bead flow cytometry, RGS7-Galphao binding; actives lie on both sides. AID 1439. hit rate 0.35% among 220,000. binding response (% of control), % at 10 µM; in the data active means binding response below about 49% or above about 150%; inconclusive means no clear call, values can overlap the other calls; inactive means in between;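 further: fluorescent Galphao held in activated GDP-AlF4 state binding bead-coupled RGS7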
# RGS8-Gao = modulates binding of RGS8 to human Galphao | multiplexed bead flow cytometry; actives lie on both sides | response (percent of control binding), % at 10 µM | hit rate 0.34% among 220,000; in the data active means response below about 60% or above about 140%; inactive means in between;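 further: Galphao activated as the GDP aluminium fluoride complex binding bead-coupled RGS8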
# RGS16-Gao = RGS16-Galphao interaction regulator (human); O15492+P09471; bead-based flow cytometry RGS16-Galphao binding, fluorescence; actives lie on both sides; binding response (% of control), % at 10 µM; hit rate 0.38% among 220,000; call rule not given here;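 further: Galphao activated by GDP with aluminum fluoride before binding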
# Target sequence (O15492 whole entry, looked up): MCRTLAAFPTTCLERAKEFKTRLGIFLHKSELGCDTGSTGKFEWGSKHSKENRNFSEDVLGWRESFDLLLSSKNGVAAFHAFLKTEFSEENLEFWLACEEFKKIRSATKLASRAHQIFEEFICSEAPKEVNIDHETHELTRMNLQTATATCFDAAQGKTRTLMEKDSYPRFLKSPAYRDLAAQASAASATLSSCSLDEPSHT
# Target sequence (P09471 whole entry, looked up): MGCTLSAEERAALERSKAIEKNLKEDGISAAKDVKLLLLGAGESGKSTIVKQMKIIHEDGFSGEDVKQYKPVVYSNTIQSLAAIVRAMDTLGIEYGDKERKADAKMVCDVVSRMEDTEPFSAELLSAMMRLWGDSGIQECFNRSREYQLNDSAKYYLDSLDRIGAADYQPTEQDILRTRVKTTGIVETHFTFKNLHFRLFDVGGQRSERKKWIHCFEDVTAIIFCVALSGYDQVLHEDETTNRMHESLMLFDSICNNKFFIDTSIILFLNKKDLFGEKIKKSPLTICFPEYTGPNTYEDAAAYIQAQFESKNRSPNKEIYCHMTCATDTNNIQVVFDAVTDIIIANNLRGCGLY
# RGS4-Gao reg = human RGS4-Galphao interaction regulation. P09471. Multiplexed bead flow cytometry, RGS4-Galphao binding; actives lie on both sides. binding response (% of control), % at 10 µM. hit rate 0.33% among 220,000. AID 1415; in the data active means binding response below about 49% or above about 150%; inactive means in between;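 further: fluorescent Galphao activated with aluminum fluoride binding bead-coupled RGS4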
# Avidin fluor = compound fluoresces at 488/530 nm on avidin beads | fluorescence (KMESF) at 10 µM | compound fluorescence 488/530 nm, flow cytometry; stronger effect = higher value | AID 1775 | hit rate 0.38% among 220,000; in the data active means fluorescence above about 47
# * marks the source's active call; other numbers are inactive results; ? = inconclusive; · = not tested or not shown; [ ] = another dose, or the depositor's remark. An excerpt weighted towards active compounds, which were near 1.2% of everything screened.
SMILES,GSH fluor,RGS7-Gao,RGS8-Gao,RGS16-Gao,RGS4-Gao reg,Avidin fluor
O=C(COc1ccc(Cl)cc1Cl)N/N=C1\CCCc2ccccc21,27,26.6*,23.1*,5.2,33.9*,2
CCN(CC)S(=O)(=O)c1cccc(C(=O)Oc2cccc(NC(=O)c3cccs3)c2)c1,11,101.9,97.5,97.7,101.2,4
CC(Nc1n[nH]c(=S)[nH]c1=O)C(=O)OCc1ccccc1 (stereo not given),238*,101.9,96.5,59.0,112.3,6
Cc1ccc(OCCC(=O)OCC(=O)Nc2ccc(Cl)cn2)cc1,272*,94.7,98.0,96.2,98.4,7
C=CCn1c(SCC(=O)NC(=O)NCc2ccco2)nc2sc(CC)cc2c1=O,267*,90.2,100.7,99.6,88.8,5
O=C(CCC(=O)NNC(=O)Nc1ccc(Cl)cc1)NCc1ccccc1,59,109.2,107.9,125.8,111.1,8
O=C1C2CCCN2C(c2cccc(Br)c2)N1c1ccc(F)cc1 (stereo not given),16,113.3,100.8,103.7,100.9,48*
O=C(CN(C(=O)CCC(=O)Nc1nccs1)c1cccc(F)c1)NCC1CCCO1 (stereo not given),37,116.5,97.7,100.7,104.9,59*
Cc1ccc(OC/C(=N\O)C(C)(C)C)c([N+](=O)[O-])c1,15,95.7,99.5,99.0,100.0,13
Cc1c(C(=O)OCC(=O)N2c3ccccc3CC2C)oc2ccccc12 (stereo not given),11,135.1,98.2,103.7,104.2,95*
O=C1/C(=C/c2cccnc2)SC(=S)N1c1ccc(O)cc1,·,?,101.5,107.4,101.4,5
Cc1ccc(-c2cc(C(=O)N3CCCc4ccccc43)c3ccccc3n2)cc1,17,101.4,100.5,100.8,100.8,11
Cn1nc(C(F)(F)F)c(-c2ccccc2)c1NC(=O)c1ccco1,·,?,92.8,84.2,82.4,3
O=C(c1ccc(F)cc1)C(CCCCCC(CN1CCOCC1)C(=O)c1ccc(F)cc1)CN1CCOCC1 (stereo not given),21,139.7,100.0,89.3,107.5,185*
O=C1CN(C(=O)c2cc([N+](=O)[O-])ccc2Cl)C(c2ccc(F)cc2)c2cc(F)ccc2N1 (stereo not given),5,96.3,86.2,31.5,97.0,8
COc1ccc(S(=O)CC(=O)Nc2ccc(Cl)cc2Cl)cc1 (stereo not given),18,100.9,101.5,101.1,102.7,10
Nc1cc(C(=O)O)ccc1Nc1ccc(F)c(F)c1,27,99.3,95.9,96.2,95.7,10
CCOC(=O)C(NC(=O)c1ccccc1)=C(C)C,47,101.7,104.5,102.6,103.2,6
COc1cc2[nH]c(=O)n(CCC(=O)NC3CCCC3)c(=O)c2cc1OC,23,119.9,102.5,102.7,106.7,68*
Cc1cc(=O)[nH]c(SCC(=O)Nc2cccc3ccccc23)c1C#N,29,184.3*[activator],115.0,219.2*[activator],223.8*[activator],132*
COC(=O)c1sc2ccccc2c1C(=O)OC,17,118.4,98.8,106.4,103.0,61*
COc1ccc(Br)cc1CNCCSc1nnnn1C,253*,97.1,99.3,98.0,102.0,8
CC(C)(C)NC(=O)NC(=O)COC(=O)c1cccc(F)c1,24,93.7,94.1,87.8,89.7,4
Cc1ccc(NC(=O)c2ccc(OC(=O)CCN3C(=O)c4ccccc4C3=O)cc2)cc1,10,105.7,99.0,99.5,96.3,48*
COc1ccc(C(=O)Nc2cc(C(C)=O)c(C)oc2=O)cc1,15,?,101.2,100.9,100.5,9
O=S(=O)(c1ccc(Br)s1)N1CCc2ccccc2C1,26,127.6,106.1,117.2,141.5,48*
O=C1Nc2ccc3sc4ccccc4c3c2C1=O,·,?,100.2,93.3,94.1,·
O=C(Nc1cccc2ccccc12)NC1CCS(=O)(=O)C1 (stereo not given),17,128.1,100.3,116.3,95.8,58*
Cc1cc(C)nc(NS(=O)(=O)c2ccc(NC(=S)NC(=O)CC(C)C)cc2)n1,20,193.9*[activator],107.6,270.0*[activator],207.7*[activator],118*
